Source: the supplement of paper PMC8007513
Where a name gives a salt, the structure may show the parent alone. ± gives the standard error. About 130 (10%) of roughly 1,300 compounds showed an effect of 50% or more. Many of the other results were omitted from the sample, so strong results are more common in it than they were.

Tested on: Trichoderma virens ATCC 9645
Test: growth yield (OD600) with compound + IPBC relative to untreated control; higher = less growth inhibition
Settings: compound concentration: 100 uM, IPBC concentration: 200 ng/ml
In short: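 For each 96-well plate, 100 μl aliquots were prepared with Trichoderma virens ATCC 9645 spores suspended at 15,000 spores ml^−1 in potato dextrose broth. The spores had been harvested from potato dextrose agar plates after 7 days. Library compounds were present at 100 μM final, some wells also receiving a biocide at 200 ng ml^−1, and plates were grown at 30 °C with OD600 read on a BioTek EL800 at 40 h and 72 h. Reported growth, relative to the control lacking both agents, is the mean of duplicate screens.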

SMILES | growth yield (40 h) | growth yield (72 h)
CCN(CC)CCOc1ccc(C(=C(Cl)c2ccccc2)c2ccccc2)cc1 [Clomiphene citrate (Z,E)] + CCCCNC(=O)OCC#CI [3-iodo-2-propynyl butylcarbamate (IPBC)] | 3.02 ± 0.16% | 2.94%
NNc1nncc2ccccc12 [Hydralazine hydrochloride] + CCCCNC(=O)OCC#CI [3-iodo-2-propynyl butylcarbamate (IPBC)] | 120 ± 6.8% | 125 ± 11%
CCN(CC)CCNC(=O)c1cc(Br)c(N)cc1OC [Bromopride] + CCCCNC(=O)OCC#CI [3-iodo-2-propynyl butylcarbamate (IPBC)] | 92.6 ± 14% | 93.8 ± 7.5%
COc1ccc(C(=O)NCc2ccc(OCCN(C)C)cc2)cc1OC [Itopride] + CCCCNC(=O)OCC#CI [3-iodo-2-propynyl butylcarbamate (IPBC)] | 107 ± 1.1% | 102%
CN(C)CCOc1ccc(/C(=C(/CCCl)c2ccccc2)c2ccccc2)cc1 [Toremifene] + CCCCNC(=O)OCC#CI [3-iodo-2-propynyl butylcarbamate (IPBC)] | 3.49 ± 0.95% | 3.15 ± 0.42%
CC(C)(C(=O)c1cccnc1)c1cccnc1 [Metyrapone] + CCCCNC(=O)OCC#CI [3-iodo-2-propynyl butylcarbamate (IPBC)] | 87.5 ± 1.4% | 87.68 ± 0.84%
Cc1cc(C2CCCCC2)n(O)c(=O)c1 [Ciclopirox ethanolamine] + CCCCNC(=O)OCC#CI [3-iodo-2-propynyl butylcarbamate (IPBC)] | 3.49 ± 0.32% | 2.83 ± 0.32%
Nc1nc2c(ncn2COC(CO)CO)c(=O)[nH]1 [Ganciclovir] + CCCCNC(=O)OCC#CI [3-iodo-2-propynyl butylcarbamate (IPBC)] | 99.9 ± 16% | 98.1 ± 10%
CN(C)CCOC(c1ccccc1)c1ccccc1 [Diphenhydramine hydrochloride] + CCCCNC(=O)OCC#CI [3-iodo-2-propynyl butylcarbamate (IPBC)] | 87.2 ± 2.1% | 94 ± 2.1%
C[C@@H]1CC[C@H]2[C@@H](C)C(=O)O[C@@H]3O[C@@]4(C)CC[C@@H]1[C@]32OO4 [Artemisinin] + CCCCNC(=O)OCC#CI [3-iodo-2-propynyl butylcarbamate (IPBC)] | 32.4 ± 1.3% | 76.3 ± 1.1%
N[C@@H]1CCCCN(c2c(F)cc3c(=O)c(C(=O)O)cn(C4CC4)c3c2Cl)C1 [Besifloxacin hydrochloride] + CCCCNC(=O)OCC#CI [3-iodo-2-propynyl butylcarbamate (IPBC)] | 88.5 ± 2.7% | 88.1 ± 2.7%
CC1(C)O[C@@H]2C[C@H]3[C@@H]4CCC5=CC(=O)C=C[C@]5(C)[C@H]4[C@@H](O)C[C@]3(C)[C@]2(C(=O)CO)O1 [Desonide] + CCCCNC(=O)OCC#CI [3-iodo-2-propynyl butylcarbamate (IPBC)] | 107 ± 5.9% | 103 ± 3.9%
COc1ccc(C(Cl)=C(c2ccc(OC)cc2)c2ccc(OC)cc2)cc1 [Chlorotrianisene] + CCCCNC(=O)OCC#CI [3-iodo-2-propynyl butylcarbamate (IPBC)] | 103 ± 17% | 101 ± 11%
COc1ccc2c(c1)c(CC(=O)OCC(=O)O)c(C)n2C(=O)c1ccc(Cl)cc1 [Acemetacin] + CCCCNC(=O)OCC#CI [3-iodo-2-propynyl butylcarbamate (IPBC)] | 74.18 ± 0.16% | 84.11 ± 0.21%
CN(CCOc1ccc(CC2SC(=O)NC2=O)cc1)c1ccccn1 (configuration not stated) [Rosiglitazone Hydrochloride] + CCCCNC(=O)OCC#CI [3-iodo-2-propynyl butylcarbamate (IPBC)] | 76.4 ± 7.5% | 82.6 ± 6.1%
CCCCN(CCCC)CCCOC(=O)c1ccc(N)cc1 [Butacaine] + CCCCNC(=O)OCC#CI [3-iodo-2-propynyl butylcarbamate (IPBC)] | 106 ± 9.2% | 105 ± 8.7%
Nc1nc2c(ncn2COCCO)c(=O)[nH]1 [Acyclovir] + CCCCNC(=O)OCC#CI [3-iodo-2-propynyl butylcarbamate (IPBC)] | 100 ± 3.5% | 101 ± 3.5%
COc1cc(C(=O)NCc2ccc(OCCN(C)C)cc2)cc(OC)c1OC [Trimethobenzamide hydrochloride] + CCCCNC(=O)OCC#CI [3-iodo-2-propynyl butylcarbamate (IPBC)] | 90.2 ± 1.3% | 91.3 ± 2.8%
CCCCOC(=O)c1ccc(O)cc1 [Butylparaben] + CCCCNC(=O)OCC#CI [3-iodo-2-propynyl butylcarbamate (IPBC)] | 27.5 ± 1.8% | 46.9 ± 3.2%
CC(C)NNC(=O)c1ccncc1 [Iproniazide phosphate] + CCCCNC(=O)OCC#CI [3-iodo-2-propynyl butylcarbamate (IPBC)] | 89.3 ± 0.95% | 99 ± 0.84%
CCOC(=O)[C@H](CCc1ccccc1)N[C@@H](C)C(=O)N1[C@H](C(=O)O)C[C@@H]2CCC[C@@H]21 [Ramipril] + CCCCNC(=O)OCC#CI [3-iodo-2-propynyl butylcarbamate (IPBC)] | 95 ± 3.2% | 96 ± 3.9%

SMILES | growth yield (40 h) | growth yield (72 h)
Cc1cc2c(cc1S(N)(=O)=O)S(=O)(=O)CCC2 [Meticrane] + CCCCNC(=O)OCC#CI [3-iodo-2-propynyl butylcarbamate (IPBC)] | 91.8 ± 6.7% | 91.7 ± 3.8%
CC(=O)N(CC(C)C(=O)O)c1c(I)cc(I)c(N)c1I (configuration not stated) [Iocetamic acid] + CCCCNC(=O)OCC#CI [3-iodo-2-propynyl butylcarbamate (IPBC)] | 107 ± 18% | 102 ± 11%
CN1CCN(C2=Nc3ccccc3Oc3ccc(Cl)cc32)CC1 [Loxapine succinate] + CCCCNC(=O)OCC#CI [3-iodo-2-propynyl butylcarbamate (IPBC)] | 71.8 ± 2.2% | 91.87 ± 0.84%
CCN(CC)CCOC(=O)C(c1ccccc1)c1ccccc1 [Adiphenine hydrochloride] + CCCCNC(=O)OCC#CI [3-iodo-2-propynyl butylcarbamate (IPBC)] | 87.2 ± 1.4% | 92.8 ± 1.4%
Nc1nc2n[nH]nc2c(=O)[nH]1 [Azaguanine-8] + CCCCNC(=O)OCC#CI [3-iodo-2-propynyl butylcarbamate (IPBC)] | 7.47 ± 1.1% | 12.2 ± 0.21%
CC(=O)OCC(=O)[C@H]1CC[C@H]2[C@@H]3CC[C@H]4C[C@H](O)CC[C@]4(C)[C@H]3C(=O)C[C@]12C [Alfadolone acetate] + CCCCNC(=O)OCC#CI [3-iodo-2-propynyl butylcarbamate (IPBC)] | 90.1 ± 8.4% | 95.4 ± 2.9%
C[C@]12CC[C@@H]3c4ccc(OC(=O)N(CCCl)CCCl)cc4CC[C@H]3[C@@H]1CC[C@@H]2O [Estramustine] + CCCCNC(=O)OCC#CI [3-iodo-2-propynyl butylcarbamate (IPBC)] | 97.8 ± 4.5% | 98.1 ± 4.7%
CCN(CC)C(=O)N1CCN(C)CC1 [Diethylcarbamazine citrate] + CCCCNC(=O)OCC#CI [3-iodo-2-propynyl butylcarbamate (IPBC)] | 83.4 ± 2.4% | 94.1 ± 1.4%
C#C[C@]1(OC(C)=O)CC[C@H]2[C@@H]3CCC4=C[C@@H](OC(C)=O)CC[C@@H]4[C@H]3CC[C@@]21C [Ethynodiol diacetate] + CCCCNC(=O)OCC#CI [3-iodo-2-propynyl butylcarbamate (IPBC)] | 80.21 ± 0.16% | 92 ± 1.8%
CC1(C)O[C@@H]2C[C@H]3[C@@H]4CCC5=CC(=O)CC[C@]5(C)[C@@]4(F)[C@@H](O)C[C@]3(C)[C@]2(C(=O)CCl)O1 [Halcinonide] + CCCCNC(=O)OCC#CI [3-iodo-2-propynyl butylcarbamate (IPBC)] | 86.9 ± 1.1% | 91.77 ± 0.1%
CCCOc1ccccc1-c1nc2[nH]nnc2c(=O)[nH]1 [Zaprinast] + CCCCNC(=O)OCC#CI [3-iodo-2-propynyl butylcarbamate (IPBC)] | 87.2 ± 0.79% | 98.7 ± 1.1%
CCCCOC(=O)c1ccc(N)cc1 [Butamben] + CCCCNC(=O)OCC#CI [3-iodo-2-propynyl butylcarbamate (IPBC)] | 53.53 ± 0.16% | 70.7 ± 3.4%
CN(C)CCOC(=O)COc1ccc(Cl)cc1 [Meclofenoxate hydrochloride] + CCCCNC(=O)OCC#CI [3-iodo-2-propynyl butylcarbamate (IPBC)] | 93.2 ± 3.3% | 96.7 ± 2.1%
C#C[C@]1(O)CC[C@H]2[C@@H]3[C@H](C)CC4=C(CCC(=O)C4)[C@H]3CC[C@@]21C [Tibolone] + CCCCNC(=O)OCC#CI [3-iodo-2-propynyl butylcarbamate (IPBC)] | 80.1 ± 2.9% | 90.09 ± 0.1%
CC/C(=C(\c1ccccc1)c1ccc(OCCN(C)C)cc1)c1ccccc1 [Tamoxifen citrate] + CCCCNC(=O)OCC#CI [3-iodo-2-propynyl butylcarbamate (IPBC)] | 3.34 ± 0.48% | 3.36 ± 0.63%
Cc1ccc(-c2cc(C(F)(F)F)nn2-c2ccc(S(N)(=O)=O)cc2)cc1 [Celecoxib] + CCCCNC(=O)OCC#CI [3-iodo-2-propynyl butylcarbamate (IPBC)] | 57.8 ± 0.64% | 78.76 ± 0.73%
Oc1ccc(OCc2ccccc2)cc1 [Monobenzone] + CCCCNC(=O)OCC#CI [3-iodo-2-propynyl butylcarbamate (IPBC)] | 50.7 ± 6.5% | 63 ± 4.3%
CCC1(C)CC(=O)NC1=O (configuration not stated) [Ethosuximide] + CCCCNC(=O)OCC#CI [3-iodo-2-propynyl butylcarbamate (IPBC)] | 94.8 ± 2.1% | 97.85 ± 0.94%
CCCOc1cc(N)ccc1C(=O)OCCN(CC)CC [Propoxycaine hydrochloride] + CCCCNC(=O)OCC#CI [3-iodo-2-propynyl butylcarbamate (IPBC)] | 86.7% | 88.73 ± 0.42%
COc1cnc(NS(=O)(=O)c2ccc(N)cc2)nc1 [Sulfameter] + CCCCNC(=O)OCC#CI [3-iodo-2-propynyl butylcarbamate (IPBC)] | 101 ± 7.5% | 101 ± 3.5%
